RN4220 kill – growth inhibition of S. aureus RN4220, primary screen, OD600. inhibition, % (concentration not given with the values). hit rate 0.33% among 330,000. 16 h; in the data active = inhibition above about 85%;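 also: plate controls were untreated cells for no effect and reference antibiotic for full effect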
ugtP null kill – growth inhibition of ugtP-null S. aureus, primary screen, RN4220 ugtP deletion, OD600 | 16 h | growth inhibition, % (test concentration not listed) | hit rate 0.54% among 330,000 | AID 1259309, 2017; in the data active = growth inhibition above about 68%;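 also: plate controls were untreated wells for no effect and antibiotic for full effect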
TcdB GH inh – TcdB glycohydrolase inhibitors, primary screen, biochemical, single point, plate reader | Toxin B (Clostridioides difficile), P18177 | TcdB glycohydrolase enzymatic assay | inhibition, % at 9.99 µM | hit rate 0.24% among 350,000 | AID 652162, 2013; in the data active = inhibition above about 10%
Yp Topo-I inh – Yersinia pestis topoisomerase I inhibitors, primary screen, biochemical, cleavage product accumulation, plate reader, single point. activity, % at 10 µM. Y. pestis Topo-I cleavage product accumulation. hit rate 0.064% among 360,000; in the data active = activity above about 50%, passing the limit was not always enough
Mtb hypoxia inh – PubChem AID 1159583; M. tuberculosis hypoxia-regulated fluorescent reporter, fluorescence; fluorescence inhibition, % (test concentration not listed); hit rate 0.1% among 300,000; in the data active = fluorescence inhibition mostly above about 23%, no sharp cut-off; inactive = mostly below about 17%
BioA inh – M. tuberculosis BioA enzyme inhibitors, primary screen, biochemical, plate reader, single point, HTS. 7,8-diaminopelargonic acid synthase BioA (Mycobacterium tuberculosis). purified M. tuberculosis BioA enzyme. inhibition, % at 9.99 µM. hit rate 0.096% among 360,000; in the data active = inhibition above about 40%
The depositor's hits bear a star; nt = no result given; ! = not active in a repeat. This is a sample that favours compounds with a hit; in the whole collection about 0.75% have one here.

SMILES	RN4220 kill	ugtP null kill	TcdB GH inh	Yp Topo-I inh	Mtb hypoxia inh	BioA inh
CCn1cc(C(=O)O)c(=O)c2cc(F)c(N3CCN(S(=O)(=O)c4ccc(NC(C)=O)cc4)CC3)cc21	99*	99*	0	11	nt	nt
COc1ccccc1NC(CC(=O)c1ccccc1)C(=O)OCC(=O)c1ccc(C)cc1 (centres undefined)	6	84*	1	31	16	nt
O=C(NC(=Cc1ccc(Br)cc1)C(=O)N1CCOCC1)c1cccs1	7	2	nt	nt	12	nt
Cc1cccc(C2C3C(=O)N(Cc4ccccc4)C(=O)C3[C@]3(Cc4ccccc4)C(=O)N(c4cccc(F)c4)C(=O)N23)c1 (some centres undefined)	-2	-17	nt	nt	-5	nt
CCNC(=O)C[C@@H]1CC[C@H]2[C@@H](COc3ccc(NC(C)=O)cc3C(=O)N2C)O1	nt	nt	16*	nt	nt	-1
COc1ccc(N2C(=O)c3[nH]nc(-c4ccccc4)c3C2c2ccc(F)cc2)cc1 (centres undefined)	nt	nt	2	nt	nt	nt
COc1cc(Cc2cc(N)nc(N)n2)cc(OC)c1OC	98*	100*	0	-1	3	-1
O=C(OCn1nnc2ccccc2c1=O)c1ccco1	-7	-5	1	5	3	-2
Cc1ccc(C(=O)ONc2ccc(N=NC(=O)c3ccccc3O)cc2)cc1	0	35	nt	5	3	0
Cc1nn(C)c(C(=O)N/N=C/c2ccncc2)c1Cl	nt	nt	2	-3	nt	7
COc1ccc(NC(=O)/C(Cl)=C(/Cl)S(=O)Cc2ccccc2)cn1 (centres undefined)	51	88*	nt	2	nt	nt
COc1ccc(/C=N/n2c(-c3cc(C)[nH]n3)n[nH]c2=S)cc1OC	nt	nt	11*	2	nt	-2
O=[N+]([O-])c1ccc(C=NNc2cc(Cl)nc(-c3ccccc3)n2)cc1	1	4	nt	nt	nt	nt
CCCCC(=O)NC(=S)Nc1cccc(Cl)c1N1CCCCC1	-16	55	0	-8	-3	-2
COc1ccc(-c2ccc3c(c2)C2CC3CCN2Cc2ccc(OC(F)(F)F)cc2)cc1 (centres undefined)	-3	89*	0	-8	-13	0
CC1CCC(=O)N(CC(C)CSc2ccc(Br)cc2)CC1 (centres undefined)	8	16	nt	nt	19	nt
Cc1ccc(S(=O)(=O)N2C(c3cccc(C)c3)CC=C(C(=O)O)C2c2ccccc2)cc1 (centres undefined)	20	62	nt	nt	12	nt
FC(F)(F)c1cccc(C=NNC(=S)NC2CCCCC2)c1	2	-1	nt	nt	-10	nt
O=c1c2ccccc2c(-c2ccccc2)nn1Cc1c(Cl)cccc1Cl	-13	96*	nt	3	5	-5
CCOC(=O)c1ccc(N2CCCCC2)c(NS(=O)(=O)c2cccc(C(F)(F)F)c2)c1	1	88*	1	20	15	-2
COc1cc(NC(=O)CCc2nnc3ccc(N4CCN(c5cccc(OC)c5)CC4)nn23)cc(OC)c1	2	-5	1	16	-3	-1
COCCNC(=S)NN=Cc1ccc(OCc2ccc(C(=O)OC)cc2)c(OC)c1	5	-2	nt	nt	-1	nt
COc1ccc(NS(=O)(=O)c2ccc(O)c(NC(=O)c3cc4c(C)nn(-c5ccc(F)cc5)c4s3)c2)cc1	83	84*	nt	-16	4	nt
O=S(=O)(Nc1cccc(-c2nc3cccnc3s2)c1)c1ccc2c(c1)OCCO2	8	93*	2	-3	-4	-1
COCc1ccc(O)c2ncccc12	98*	98*	nt	-9	-12	-3
SMILES	RN4220 kill	ugtP null kill	TcdB GH inh	Yp Topo-I inh	Mtb hypoxia inh	BioA inh
COC1OC2O[C@@]3(C)CCC4C(C)CCC(C1C)[C@@]24OO3 (some centres undefined)	7	5	nt	nt	90*	nt
Cc1cc(-c2ccccc2)n(-c2cc(NN=Cc3ccccc3O)ncn2)n1	79	101*	nt	nt	7	nt
CC1(C)CC(=O)C2=C(C1)c1c(ccc3ccccc13)NC2c1ccc(C(=O)O)cc1 (centres undefined)	8	-1	1	6	2	1
CCOc1ccc(Oc2ccc(S(=O)(=O)N3CCOCC3)cc2NC(=O)C2=COCCO2)cc1	1	2	3	62*	1	-2
Cc1[nH]c2ccc(-c3nnc(SCC(=O)c4ccccc4F)o3)cc2c1C	18	-23	nt	1	14	8
CCOC(=O)Cn1nc(-c2ccccc2)c2ccccc2c1=O	5	5	1	0	-1	-2
O=C(COc1ccc(Cl)cc1Cl)NNC(=S)NC(=O)c1ccco1	93*	90*	3	4	6	0
O=C(COC(=O)CCC1CCCC1)Nc1ccccc1Sc1ccccc1	-3	0	0	64*	-7	nt
CON=CCC(=O)c1ccc(-c2ccccc2)cc1	32	101*	nt	nt	2	nt
CCN(CC)CC(=O)Nc1cc(N(C)C)nc2ccccc12	3	5	4	0	4	0
O=C(/C=C/c1cccc(C(F)(F)F)c1)Nc1cccc(C(F)(F)F)c1	100*	100*	nt	1	3	0
CC(=O)Nc1ccc(S(=O)(=O)c2ccc([N+](=O)[O-])cc2)cc1	97*	72	0	-1	21	1
CCCCCC[n+]1c(-c2ccccc2)csc1Nc1ccccc1	0	88*	2	20	3	nt
COc1ccc(/C=C/c2cc(-c3ccc(C)cc3)o[n+]2C)cc1	96*	100*	nt	10	nt	8
Cc1ccccc1NC(=S)c1nc2ccccc2[nH]1	-6	6	0	6	12	1
O=C(NN=Cc1ccc2c(c1)OCO2)c1cccc(NC(=O)c2ccccc2Cl)c1	3	4	nt	nt	18	nt
COc1ccc(C2CC(=O)c3cnc(NC(=O)c4ccco4)nc3C2)cc1 (centres undefined)	-4	8	0	2	6	3
CN(C)Cc1c(C(=O)NN=Cc2ccccc2OCc2c(F)cccc2Cl)nnn1-c1nonc1N	7	1	nt	nt	7	nt
O=[N+]([O-])c1c(Nc2ccccc2O)ccc2nonc12	8	-1	13*	-3	20	3
O=C(Nc1nnc(-c2ccco2)o1)C1CC1	1	-6	10*	-2	2	0
COc1cc(C(=O)NN=Cc2sc(N3CCOCC3)nc2-c2ccccc2)cc(OC)c1OC	-6	7	nt	nt	6	nt
O=c1oc2ccccc2c(O)c1Cc1cc(Cl)c2cccnc2c1O	94*	98*	0	3	13	nt
O=C(CSc1nc2ccccc2nc1N1CCCCC1)N1CCN(c2ccccc2)CC1	-13	-1	0	41	-3	-1
CC(C)=CCc1c(-c2ccc(O)cc2O)oc2cc3c(c(O)c2c1=O)C=CC(C)(C)O3	96*	97*	nt	nt	nt	nt
COc1ccc(/C=N/Nc2cc(C)nc(-n3nc(C)cc3C)n2)cc1	nt	nt	nt	-2	nt	nt
O=C1NC(=O)N(c2ccc3c(c2)OCO3)C(=O)C1=Cc1ccc(N2CCCC2)o1	7	6	nt	nt	40*	nt
CCN1C(=O)CSC1=NC1C2CC3CC(C2)CC1C3 (centres undefined)	8	91*	nt	20	nt	nt
